# According to PubChem BioAssay (EPA / NIEHS):
# Activity calls are given as the source filed them. Rule for the calls: active = hit-call score of the fitted dose curve at least 0.9, where 1 is the maximum; inactive = score below 0.9.
# Experiment: ATG_TGFb_CIS: Attagene CIS-FACTORIAL HepG2 Assay for human Transforming Growth Factor (TGF) (AID 2282967)
# Settings: HepG2 Attagene CIS TGFb reporter, mRNA transcription; actives raise or lower the signal
# Summary of the method: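 Bidirectional fitting relative to DMSO gave the endpoint. Underlying data: reporter mRNA from HepG2 cells carrying transiently transfected cis-regulated reporter constructs, harvested 24 h after dosing and analyzed by RT-PCR and capillary electrophoresis.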
row,SMILES,outcome
1,C[Si](C)(C)O[Si](C)(C)C,inactive
2,CCCN(CCC)S(=O)(=O)c1ccc(C(=O)O)cc1,inactive
3,C=C1CC[C@H](O)C/C1=C/C=C1\CCC[C@]2(C)[C@@H]([C@H](C)/C=C/[C@H](C)C(C)C)CC[C@@H]12,inactive
4,CCC(C)S (stereo not drawn),inactive
5,CCCCCCC(CO)CCCC (stereo not drawn),inactive
6,CCN(CC)C(=O)N(CC)CC,inactive
7,COC(=O)c1ccc([N+](=O)[O-])cc1,inactive
8,c1ccc2[nH]cnc2c1,inactive
9,CC(C)(N=C=O)c1cccc(C(C)(C)N=C=O)c1,inactive
10,N#Cc1ccc(CC(=O)c2cccc(C(F)(F)F)c2)cc1,inactive
11,O=[N+]([O-])c1cccc(Cl)c1,inactive
12,CCCCC1(COC(=O)CCC(=O)O)C(=O)N(c2ccccc2)N(c2ccccc2)C1=O,inactive
13,Nc1ccc2cc(S(=O)(=O)O)cc(O)c2c1N=Nc1ccccc1C(F)(F)F,inactive
14,NC1CCCCC1N (stereo not drawn),inactive
15,CCC1(C)NC(=O)NC1=O (stereo not drawn),inactive
16,CC1C2CC(CC2C2CCCC(O)C2)C1(C)C (stereo not drawn),inactive
17,CCCC(O)C(O)CO (stereo not drawn),inactive
18,CC(C)CC(C)CC(O)CC(C)C (stereo not drawn),inactive

row,SMILES,outcome
1,CCOC(=O)C(C#N)=C(c1ccccc1)c1ccccc1,inactive
2,CC1(C)O[C@@H]2C[C@H]3[C@@H]4CCC5=CC(=O)C=C[C@]5(C)[C@@]4(F)[C@@H](O)C[C@]3(C)[C@]2(C(=O)CO)O1,inactive
3,CC(C)(CO)[C@@H](O)C(=O)NCCC(=O)O,inactive
4,Cc1c(Cl)cccc1[N+](=O)[O-],inactive
5,CC1(C)COCN1,inactive
6,CCCOC(=O)c1c(Cl)c(Cl)c(Cl)c(Cl)c1C(=O)OCCC,inactive
7,CC(C)Nc1nc(N)nc(Cl)n1,inactive
8,OCCCCC(O)CO (stereo not drawn),inactive
9,Cc1cc(=O)oc2cc(N(C)C)ccc12,inactive
10,CS(=O)(=O)OCCCCOS(C)(=O)=O,inactive
11,CCOC(=O)C1OC1c1ccccc1 (stereo not drawn),inactive
12,CN(C)c1cccc(O)c1,inactive
13,O=C(O)CCCCCCCCCCCC(=O)O,inactive
14,O=C(c1ccccc1)C(O)c1ccccc1 (stereo not drawn),inactive
15,C[Si]1(C)O[Si](C)(C)O[Si](C)(C)O1,inactive
16,COc1cc(Cl)c(OC)cc1N,inactive
17,C=CCCC(=O)/C=C/C1C(C)=CCCC1(C)C (stereo not drawn),inactive

# Experiment: ATG_VDRE_CIS: Attagene CIS-FACTORIAL HepG2 Assay for human Vitamin D Receptor Element (VDRE) (AID 2282968)
# Settings: HepG2 VDRE cis-reporter transcription, actives raise or lower the signal
# Summary of the method: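 Transfected HepG2 reporter cells, chemical treatment 24 h. RNA isolated, cDNA amplified with reporter-specific primers, products analysed by capillary electrophoresis. Endpoint fitted in both directions versus DMSO.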
SMILES,outcome,AC50
C[Si](C)(C)O[Si](C)(C)C,inactive,
CCCN(CCC)S(=O)(=O)c1ccc(C(=O)O)cc1,inactive,
C=C1CC[C@H](O)C/C1=C/C=C1\CCC[C@]2(C)[C@@H]([C@H](C)/C=C/[C@H](C)C(C)C)CC[C@@H]12,inactive,
CCC(C)S (stereo not drawn),inactive,
CCCCCCC(CO)CCCC (stereo not drawn),inactive,
CCN(CC)C(=O)N(CC)CC,inactive,
COC(=O)c1ccc([N+](=O)[O-])cc1,inactive,
c1ccc2[nH]cnc2c1,inactive,
COC(=O)C=C(C)CCC=C(C)C,,10.5 µM (active)
CC(C)(N=C=O)c1cccc(C(C)(C)N=C=O)c1,inactive,
N#Cc1ccc(CC(=O)c2cccc(C(F)(F)F)c2)cc1,,26.3 µM (active)
O=[N+]([O-])c1cccc(Cl)c1,inactive,
CCCCC1(COC(=O)CCC(=O)O)C(=O)N(c2ccccc2)N(c2ccccc2)C1=O,inactive,
Nc1ccc2cc(S(=O)(=O)O)cc(O)c2c1N=Nc1ccccc1C(F)(F)F,inactive,
NC1CCCCC1N (stereo not drawn),inactive,
CCC1(C)NC(=O)NC1=O (stereo not drawn),inactive,
CC1C2CC(CC2C2CCCC(O)C2)C1(C)C (stereo not drawn),inactive,
CCCC(O)C(O)CO (stereo not drawn),inactive,
CC(C)CC(C)CC(O)CC(C)C (stereo not drawn),inactive,

SMILES,outcome,AC50
Cc1ccc(S(N)(=O)=O)cc1,inactive,
CC1(C)O[C@@H]2C[C@H]3[C@@H]4CCC5=CC(=O)C=C[C@]5(C)[C@@]4(F)[C@@H](O)C[C@]3(C)[C@]2(C(=O)CO)O1,inactive,
CC(C)(CO)[C@@H](O)C(=O)NCCC(=O)O,inactive,
Cc1c(Cl)cccc1[N+](=O)[O-],inactive,
CC1(C)COCN1,inactive,
CCCOC(=O)c1c(Cl)c(Cl)c(Cl)c(Cl)c1C(=O)OCCC,inactive,
CC(C)Nc1nc(N)nc(Cl)n1,inactive,
OCCCCC(O)CO (stereo not drawn),inactive,
Cc1cc(=O)oc2cc(N(C)C)ccc12,inactive,
CS(=O)(=O)OCCCCOS(C)(=O)=O,inactive,
CCOC(=O)C1OC1c1ccccc1 (stereo not drawn),inactive,
CCOc1ccc(N=Nc2ccc(C=Cc3ccc(N=Nc4ccc(OCC)cc4)cc3S(=O)(=O)O)c(S(=O)(=O)O)c2)cc1,inactive,
CN(C)c1cccc(O)c1,inactive,
O=C(O)CCCCCCCCCCCC(=O)O,inactive,
N[C@@H](Cc1cc(I)c(Oc2cc(I)c(O)c(I)c2)c(I)c1)C(=O)O,,18.8 µM (active)
O=C(c1ccccc1)C(O)c1ccccc1 (stereo not drawn),inactive,
C[Si]1(C)O[Si](C)(C)O[Si](C)(C)O1,inactive,
COc1cc(Cl)c(OC)cc1N,inactive,
C=CCCC(=O)/C=C/C1C(C)=CCCC1(C)C (stereo not drawn),,2.44 µM (active)
